PHOSPHO1 block: blocks human PHOSPHO1 phosphatase activity | actives 1.1% (n = 290,000) | recombinant PHOSPHO1, absorbance phosphatase assay | Q8TCT1 | inhibition, % at 13.3 µM | AID 1565; in the data active = inhibition above about 60%
Target sequence (Q8TCT1 whole entry, looked up): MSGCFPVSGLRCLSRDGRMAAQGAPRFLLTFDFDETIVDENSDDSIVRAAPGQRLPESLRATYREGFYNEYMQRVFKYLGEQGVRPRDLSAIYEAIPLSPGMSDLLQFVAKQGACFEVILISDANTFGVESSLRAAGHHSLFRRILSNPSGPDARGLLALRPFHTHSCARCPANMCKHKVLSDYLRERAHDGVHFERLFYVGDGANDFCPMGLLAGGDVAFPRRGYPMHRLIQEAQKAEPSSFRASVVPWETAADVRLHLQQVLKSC
Platelet DG rel: platelet dense granule release activity; inhibition, %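 (compounds screened at 7.5 µM in platelet-rich plasma)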; actives 0.22% (n = 300,000); human platelet-rich plasma, SFLLRN dense granule ATP release, luminescence;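 active = mean replicate score, as percent of positive control, at or above 50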
SKKanGAS inh: blocks kanamycin growth of S. pyogenes SKKanGAS strain. actives 1.3% (n = 300,000). BacTiter-Glo, 6 h. inhibition, % at 7.5 µM;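 active = mean replicate score, as percent of positive control median, at least 50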;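 also: strain carries kanamycin resistance gene driven by streptokinase promoter and grows in 40 µg/ml kanamycin; loss of luminescence reflects streptokinase promoter inhibition or plain growth inhibition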
WT yeast gro inh: growth inhibition of WT yeast, mitochondrial fusion screen; mitochondrial fusion phenotypic screen, WT strain; inhibition, % at 10 µM; actives 2.1% (n = 190,000); AID 1362; in the data active = inhibition above about 58%; tested in S. cerevisiae
TPT1 inh: C. albicans TPT1 enzyme inhibition | recombinant caTPT1, FP RNA substrate dephosphorylation | actives 0.81% (n = 300,000) | inhibition, % at 5 µM;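 active = inhibition above the mean of all tested compounds plus 3 SD, set per screening campaign, cut at about 24% in these data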
Rtt109 HAT inh: inhibitors of Candida albicans Rtt109/Vps75 histone acetyltransferase | purified Rtt109/Vps75, ThioGlo CoA-SH fluorescence, 4 h | inhibition, % at 34.9 µM | actives 0.16% (n = 330,000);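 active = inhibition of at least 50% in every replicate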
Target sequence (Q5AAJ8 whole entry, looked up): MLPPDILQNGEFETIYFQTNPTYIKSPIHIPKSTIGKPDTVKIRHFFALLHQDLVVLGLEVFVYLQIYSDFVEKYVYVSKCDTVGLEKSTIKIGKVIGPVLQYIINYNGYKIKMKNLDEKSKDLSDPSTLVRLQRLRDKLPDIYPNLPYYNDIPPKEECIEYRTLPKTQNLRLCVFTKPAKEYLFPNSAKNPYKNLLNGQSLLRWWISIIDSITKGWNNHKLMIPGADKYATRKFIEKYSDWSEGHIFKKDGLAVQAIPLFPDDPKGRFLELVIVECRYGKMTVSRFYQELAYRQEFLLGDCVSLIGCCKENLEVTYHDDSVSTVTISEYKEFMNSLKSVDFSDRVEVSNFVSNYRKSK
Hits are given with their value. Only some compounds are listed: those with a hit (about 3.9% of all), similar ones and a draw of the others.

Screening CN1C(=O)/C(=C/c2ccccc2Cl)Sc2ccc(C(=O)NCc3cccnc3)cc21 returned PHOSPHO1 block inactive, Platelet DG rel inactive, SKKanGAS inh 71, WT yeast gro inh inactive, TPT1 inh inactive and Rtt109 HAT inh inactive.
For CC1(C)CC(N2CCC(=O)NC2=S)CC(C)(C)N1 the results were Platelet DG rel 69, SKKanGAS inh inactive, TPT1 inh inactive and Rtt109 HAT inh inactive.
`COC(=O)CN(C)C(=O)c1ccccc1OC1CCN(S(C)(=O)=O)CC1` gave PHOSPHO1 block inactive, Platelet DG rel inactive, SKKanGAS inh inactive, TPT1 inh inactive and Rtt109 HAT inh inactive.
Screening CC(NC(=O)CN(C)CC(=O)Nc1cccc(F)c1)c1ccccc1 (centres undefined) returned Rtt109 HAT inh inactive.
For CCn1c(-c2ccccc2O)n[nH]c1=S the results were PHOSPHO1 block 65, Platelet DG rel inactive, SKKanGAS inh inactive, WT yeast gro inh inactive, TPT1 inh inactive and Rtt109 HAT inh inactive.
Screening O=C(CC1C[C@H](C(=O)N2CCOCC2)[C@@]2(CCC3CCCC3)c3[nH]c4ccccc4c3CCN2C1=O)NCCc1ccccn1 (some centres undefined) returned Rtt109 HAT inh inactive.
Screening C#CCOCCOCCOCCNc1nc(N2CCN(C(=O)[C@H](CCCN=C(N)N)n3cc(C(N)[C@@H](C)CC)nn3)CC2)nc(N2CCN(C(=O)[C@H](CCCCN)n3cc([C@@H](N)CC(N)=O)nn3)CC2)n1 (some centres undefined) returned Rtt109 HAT inh 80.
`Cc1nc2nc(C)c(NS(=O)(=O)c3ccc(CC(C)C)cc3)c(=O)n2[nH]1` gave PHOSPHO1 block inactive, Platelet DG rel inactive, SKKanGAS inh inactive, TPT1 inh inactive and Rtt109 HAT inh inactive.
For Cc1ccc2c(c1)c1c3n2CCCN(Cc2ccccc2)C3CCC1 (centres undefined) the results were PHOSPHO1 block inactive, Platelet DG rel inactive, SKKanGAS inh inactive, WT yeast gro inh 81, TPT1 inh inactive and Rtt109 HAT inh inactive.
For CN(C)CCn1c(=S)[nH]c2ccccc2c1=O the results were PHOSPHO1 block inactive, Platelet DG rel inactive, SKKanGAS inh inactive, WT yeast gro inh inactive, TPT1 inh inactive and Rtt109 HAT inh inactive.
Screening Cc1cccc(-n2ncc3c(N4CC(C)CC(C)C4)ncnc32)c1 (centres undefined) returned PHOSPHO1 block inactive, Platelet DG rel inactive, SKKanGAS inh inactive, WT yeast gro inh 78, TPT1 inh inactive and Rtt109 HAT inh inactive.
For Cc1ccccc1-n1c(C)nnc1SCC(=O)NCC1CCCO1 (centres undefined) the results were PHOSPHO1 block 67, Platelet DG rel inactive, SKKanGAS inh inactive, WT yeast gro inh inactive, TPT1 inh inactive and Rtt109 HAT inh inactive.
Cc1nc(NCc2ccccc2)sc1C(=O)Nc1ccccc1 was read as PHOSPHO1 block 68.1, Platelet DG rel inactive, SKKanGAS inh inactive, WT yeast gro inh inactive, TPT1 inh inactive and Rtt109 HAT inh inactive.
`COC(=O)c1cc(C)c(C)cc1NC1OC(CO)C(O)C1O` (centres undefined) gave Rtt109 HAT inh inactive.
For CN(CC(=O)Nc1ccc(F)c(F)c1F)C(=O)c1ccc2c(c1)S(=O)(=O)N=C1CCCCCN12 the results were Platelet DG rel inactive, SKKanGAS inh inactive, TPT1 inh inactive and Rtt109 HAT inh inactive.
`O=S(=O)(/N=C(/Sc1ccccc1)c1ccccc1)c1ccccc1` gave PHOSPHO1 block 100, Platelet DG rel inactive, SKKanGAS inh inactive, WT yeast gro inh inactive, TPT1 inh inactive and Rtt109 HAT inh inactive.
O=C(Cc1ccccc1)NN1C(=O)/C(=C/c2ccc(C(=O)O)cc2)SC1=S was read as PHOSPHO1 block inactive, Platelet DG rel inactive, SKKanGAS inh inactive, TPT1 inh inactive and Rtt109 HAT inh inactive.
`CCOC(=O)N1CCN(c2ccc(O)cc2)CC1` gave PHOSPHO1 block 62.7, Platelet DG rel inactive, SKKanGAS inh inactive, WT yeast gro inh inactive, TPT1 inh inactive and Rtt109 HAT inh inactive.
Screening Fc1ccc(NC(=S)NCc2ccccc2)cc1 returned PHOSPHO1 block inactive, Platelet DG rel inactive, SKKanGAS inh inactive, TPT1 inh inactive and Rtt109 HAT inh inactive.
For CC1CCc2c(sc(NS(=O)(=O)c3ccccc3)c2C(=O)OC(C)C)C1 (centres undefined) the results were PHOSPHO1 block inactive, Platelet DG rel inactive, SKKanGAS inh 95, WT yeast gro inh inactive, TPT1 inh inactive and Rtt109 HAT inh inactive.
CC(C)(C)c1cn(-c2ccc(F)cc2)c(=S)[nH]1 was read as PHOSPHO1 block 68.8, Platelet DG rel inactive, SKKanGAS inh inactive, WT yeast gro inh inactive, TPT1 inh inactive and Rtt109 HAT inh inactive.
Screening COc1ccc(/C=C/C(=O)c2c(C)nc3ccccn23)cc1 returned PHOSPHO1 block inactive, Platelet DG rel inactive, SKKanGAS inh 51, WT yeast gro inh inactive, TPT1 inh inactive and Rtt109 HAT inh inactive.
Screening COc1ccccc1C(=O)NC(=S)/C=C1/N(C)c2ccccc2C1(C)C returned PHOSPHO1 block inactive, Platelet DG rel inactive, SKKanGAS inh inactive, WT yeast gro inh 77.5, TPT1 inh inactive and Rtt109 HAT inh inactive.
Screening CN(C(=O)c1ccc(N2CCCCC2)c([N+](=O)[O-])c1)C1(C)CCS(=O)(=O)C1 (centres undefined) returned PHOSPHO1 block inactive, Platelet DG rel inactive, SKKanGAS inh inactive, TPT1 inh inactive and Rtt109 HAT inh 53.0.
Screening O=C(NCc1ccco1)C1CCN(C(=O)c2cc3sccc3n2Cc2ccc(Cl)cc2)CC1 returned PHOSPHO1 block inactive, Platelet DG rel inactive, SKKanGAS inh inactive, WT yeast gro inh 61.3, TPT1 inh inactive and Rtt109 HAT inh inactive.
For CC(C)COC(=O)CCn1[nH]c(=O)c2ccccc2c1=O the results were PHOSPHO1 block inactive, Platelet DG rel inactive, SKKanGAS inh inactive, WT yeast gro inh inactive, TPT1 inh inactive and Rtt109 HAT inh inactive.
COc1ccc(NC(=O)C2CC(=O)n3cnnc3S2)cc1 (centres undefined) was read as PHOSPHO1 block 104, Platelet DG rel inactive, SKKanGAS inh inactive, WT yeast gro inh inactive, TPT1 inh inactive and Rtt109 HAT inh inactive.
`CCC(C)c1ccccc1N1CC(C(=O)N2CCN(C(=O)c3ccco3)CC2)CC1=O` (centres undefined) gave Rtt109 HAT inh inactive.
CCN(CC)CCCn1c(C)cc2c(c1=O)C(c1cccc(Cl)c1)C(C#N)=C(N)O2 (centres undefined) was read as PHOSPHO1 block inactive, WT yeast gro inh 74 and Rtt109 HAT inh inactive.
`Cc1ccc(C(=O)N(CC(C)C)c2c(N)n(Cc3ccccc3)c(=O)[nH]c2=O)o1` gave Platelet DG rel inactive, SKKanGAS inh inactive, TPT1 inh inactive and Rtt109 HAT inh inactive.
CN(CC(=O)Nc1cccc(F)c1)C(=O)c1ccccc1-n1cnnn1 was read as Rtt109 HAT inh inactive.
Screening CCCCOC(=O)c1ccc(NC(C)=O)cc1 returned PHOSPHO1 block inactive, Platelet DG rel inactive, SKKanGAS inh inactive, WT yeast gro inh inactive, TPT1 inh inactive and Rtt109 HAT inh inactive.
CCOc1ccccc1NC(=S)NCCc1ccc(F)cc1 was read as PHOSPHO1 block inactive, Platelet DG rel inactive, SKKanGAS inh inactive, WT yeast gro inh 62.0, TPT1 inh inactive and Rtt109 HAT inh inactive.
`Cc1ccc(C(=O)c2cc(C)sc2NC(=O)CN2CCN(C(=O)c3ccco3)CC2)cc1` gave PHOSPHO1 block inactive, Platelet DG rel inactive, SKKanGAS inh inactive, WT yeast gro inh 79, TPT1 inh inactive and Rtt109 HAT inh inactive.
Screening Cc1nc(-c2ccc(F)cc2)c(CC(=O)N2CCN(S(=O)(=O)c3cccc([N+](=O)[O-])c3)CC2)s1 returned Rtt109 HAT inh inactive.

Bioassay records (PubChem)
